A selection: hits, their analogues and other compounds. The true share with any hit is near 11%.
HPGD inh – blocks human HPGD enzyme activity | P15428 | purified HPGD, NADH fluorescence kinetic, PGE2 substrate | Potency, µM, most hits filed as inhibitors | 4.3% of 150,000 active | AID 894
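NADH formation kinetics: reaction with 30 uM PGE2 and 1 mM NAD+ (final), 20 nM enzyme, Tris-HCl pH 8 with Tween 20, after 15 min compound preincubation at room temperature. Fluorescence change, last versus first of five reads.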
IMPase cell inh – cell-permeable inhibitors of inositol monophosphatase (IMPase). CHO-M1 cells, IP1 accumulation, HTRF TR-FRET ratio. P97697. AID 901. 120,000 tested, under 10 active. inhibition (IP1 accumulation), % at 46.1 µM; active = well fitted curve in the direction sought with a large enough effect in the signal ratio, not every such curve was filed as active; inconclusive = small, poorly fitted or top-dose-only effect, or a change in a side signal; inactive = no such curve, though single readings can be large or run the other way; the % refers to the signal ratio;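 note: cells stimulated with carbachol in lithium chloride buffer; higher means more IMPase inhibition seen as more IP1 and lower FRET ratio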
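Elevated IP1 in lysates lowers TR-FRET signal (665/620 ratio and 620 channel reported). Cells were CHO-M1, given carbachol (50 uM as added) plus 50mM LiCl, pH 7.4, 30 min, 37C; compounds titrated up to 46 uM; AC50 by Hill equation.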
PNC assembly inh – inhibitors of perinucleolar compartment assembly; PC3M PTB-GFP, PNC prevalence imaging, 16 h; stronger effect = lower value; activity change (PNC), negative = inhibition, % at 10 µM; 3.1% of 140,000 active; AID 2417;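 active = readout at or below -70, meaning at least 70% loss of cells showing the perinucleolar compartment, a nuclear body marking cancer cells; inconclusive = readout between -30 and a set limit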
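Compounds are pinned in duplicate onto adhered PC3M cells stably expressing GFP-tagged PTB and incubated 16 h at 37 C. Cells are then fixed, nuclei stained with Hoechst, and PNC-positive cells counted.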
ALDH1A1 inh – inhibitors of human aldehyde dehydrogenase 1A1; P00352; 7.3% of 220,000 active; Potency, µM (highest dose often 75.3 µM), hits mostly inhibitors; Purified ALDH1A1, NADH fluorescence, propionaldehyde substrate
Target sequence (P00352 whole entry, looked up): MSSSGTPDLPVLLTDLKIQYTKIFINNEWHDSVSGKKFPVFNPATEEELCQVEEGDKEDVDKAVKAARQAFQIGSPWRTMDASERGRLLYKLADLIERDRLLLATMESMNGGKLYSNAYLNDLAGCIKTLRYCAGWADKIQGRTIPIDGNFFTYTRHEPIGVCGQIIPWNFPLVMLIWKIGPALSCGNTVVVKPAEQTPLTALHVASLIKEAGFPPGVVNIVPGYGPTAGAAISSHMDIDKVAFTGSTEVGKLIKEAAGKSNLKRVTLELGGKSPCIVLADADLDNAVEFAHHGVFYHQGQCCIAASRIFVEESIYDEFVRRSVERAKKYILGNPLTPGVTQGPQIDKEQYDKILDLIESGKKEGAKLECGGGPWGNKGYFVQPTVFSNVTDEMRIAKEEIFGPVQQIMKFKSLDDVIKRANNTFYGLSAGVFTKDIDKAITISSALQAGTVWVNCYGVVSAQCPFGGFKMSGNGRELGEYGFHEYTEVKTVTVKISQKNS
IMPase Li inh – membrane-permeable IMPase blocker, potentiated with lithium | 0.35% of 210,000 active | Potency, µM (top dose mostly 59.4 µM), most hits filed as inhibitors | CHO-M1 cells, IP1 TR-FRET (IP-One), carbachol + lithium | AID 1457; active = well fitted inhibition curve with a large enough effect; inconclusive = small, poorly fitted or top-dose-only effect; inactive = no such curve, though single readings can be large or run the other way;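 note: IP1 builds up when IMPase is blocked and the TR-FRET signal falls; nearly all actives have a fitted effect of over 50% in size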
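CHO-M1, 2000 cells/well, 16–30 h culture; cpd + low Li+, 30 min 37C; lysis with d2-IP1/Eu-anti-IP1 Ab, 10 min RT; TR-FRET 665/620 ratio and 620 channel; AC50 via Hill.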
Numbers stand for hits; 0 = inactive; ? = inconclusive; - = no result given; ! = not active in a repeat; [ ] = another dose, or the depositor's remark. Unless noted, calls come from the whole dose curve; as a rule, active = well fitted inhibition curve with a large enough effect (not every such curve was filed as active); inconclusive = small, poorly fitted or top-dose-only effect, or another doubt; inactive = no such curve, though single readings can be large or run the other way.

SMILES	HPGD inh	IMPase cell inh	PNC assembly inh	ALDH1A1 inh	IMPase Li inh
CN(C)c1ccc(C=NCCC2(O)CCOC(C)(C)C2)cc1 (configuration not stated)	0	?	0	0.56µM	0
COc1ccc(C(=O)N2c3ccc(C)cc3C(C)(c3ccccc3)CC2(C)C)cc1 (configuration not stated)	-	0	-	-	-
N#Cc1cccc(-c2nc(NCCN3CCOCC3)c3ccccc3n2)c1	-	-	-	17.8µM	0
Cc1ccc(C(=O)Oc2oc(-c3ccco3)nc2C=Nc2ccc(Cl)cc2)cc1	6.3µM	0	0	?	0
COc1cc(C)nc2nc(SCc3ccccc3)nn12	0	0	0	14.1µM	0
CCOC(=O)c1c(CN(CC)CC)oc2cc(Br)c(O)cc12	0	0	0	?	0
CC1=C(/C=C/C(C)=C/C=C/C(C)=C/C=O)C(C)(C)CCC1	0	-	-	22µM	0
Cc1ccc(S(=O)(=O)N/N=C/c2cn(C)nc2C)cc1	0	0	0	?	0
O=C(NC(=S)N1CCN(c2ccc([N+](=O)[O-])cc2)CC1)c1ccco1	-	-	-	?	0
CCCc1n[nH]c2c1C(=O)C(C(=O)OC)C(C)(C)C2 (configuration not stated)	0	0	0	?	0
CC(=O)Nc1ccc(S(=O)(=O)n2nc(-c3ccc(C)cc3)nc2N)cc1	6.3µM	0	0	0	0
CC1CN(c2ccc([N+](=O)[O-])cc2C#N)CC(C)O1 (configuration not stated)	-	-	-	14µM	0
COC(=O)c1cccc(CN2C(=O)SC(Nc3ccc(Br)cc3)C2=O)c1 (configuration not stated)	-	0	-	-	-
CCc1cc2c(NCC3CCCO3)nc(C)nc2s1 (configuration not stated)	0	0	0	0	0
CC(=O)Nc1ccc(OCC(O)Cn2c3ccccc3c3ccccc32)cc1 (configuration not stated)	0	0	?	0	0
COc1ccc2c(c1OC)C(=O)N1N=C(c3ccc(Cl)cc3)CC21 (configuration not stated)	0	0	-93	11µM	0
Cc1ccc(-c2ccc(/C=N/N3C(=O)C4C5C=CC(CC5)C4C3=O)o2)c([N+](=O)[O-])c1 (configuration not stated)	16µM	0	0	0.89µM	0
O=S1(=O)c2ccccc2N=NN1Cc1ccc(Cl)c(Cl)c1	5.62µM	0	0	2.51µM	0
COc1ccccc1OCCNc1cc(N2CCCCC2)ccc1[N+](=O)[O-]	0	-	0	17.8µM	0
O=C(CSc1nccc(=O)[nH]1)Nc1ccc(Br)c(Cl)c1	32µM	0	0	?	0
CC1(C)Oc2ccc(C(=O)NN)cc2NC1=O	-	-	-	1.6µM	0
COc1ccc(/C=N/n2c(SC)nnc2-c2ccccc2)cc1C	0	0	0	0	0
COc1ccccc1C(=O)N1c2ccccc2C(C)(c2ccc(Cl)cc2)CC1(C)C (configuration not stated)	-	0	-	-	-
Cc1ccc(CN2CCN(/N=C/c3cccs3)CC2)cc1	0	-	-99	0	0
CCCCNC(=O)C(c1ccc(OCC(=O)OC)c(C(=O)OC)c1)N(Cc1ccccc1)C(=O)CCCCCN1C(=O)NC(c2ccc(-c3ccccc3)cc2)C(C(=O)OCc2ccccc2)=C1C (configuration not stated)	0	-	-	0	0
SMILES	HPGD inh	IMPase cell inh	PNC assembly inh	ALDH1A1 inh	IMPase Li inh
O=C(NCCNc1ccc([N+](=O)[O-])cc1)c1cccc(Br)c1	0	-	0	7.1µM	0
COCCNCC(=O)C12CC3CC(CC(C3)C1)C2	0	0	0	10µM	0
C=CCC(Nc1ccc(OC)cc1)(C(=O)OCC)c1ccccc1 (configuration not stated)	0	-	-	0	0
Cc1ccccc1NC(=S)NCc1ccc2[nH]c3c(c2c1)CCCC3	20µM	-	0	?	0
O=C(CNc1ccccc1)Nc1ccc(F)cc1	0	0	0	14µM	0
COc1ccc2[nH]c(C)c(CN3CCCCC3)c(=O)c2c1	0	0	0	?	0
Nc1c(C(=O)NCc2cccnc2)sc(=S)n1-c1ccccc1	14.1µM	0	0	8.91µM	0
Nc1ccn([C@H]2O[C@@H](COP(=O)(O)O)[C@@H](O)[C@H]2O)c(=O)n1	0	-	-	0[13.5 µM]	0
COc1cccc([C@@H]2Oc3ccc(Br)cc3C[C@H]2O)c1	0	-	-	0	0
COc1ccc(Cl)cc1NC(=O)C(OC)c1ccccc1 (configuration not stated)	-	-	-	1.6µM	0
O=C(NC(=S)N1CCCc2ccccc21)c1ccco1	-	-	-	?	0
COc1ccc(C)cc1NC(=O)CNc1ccc(C(C)=O)cc1	0	-	0	?	0
CCOc1ccc(NC(=O)COn2nnc3ccc(S(=O)(=O)N4CCOCC4)cc32)cc1	-	-	-	?	0
O=C(COc1ccc(Cl)cc1)N1CCN(C(=O)c2cccc(F)c2)CC1	0	0	0	14µM	0
Cc1c(Cl)cccc1Nc1ccccc1C(=O)O	14µM	0	-	0	0
CC(C)=CCC/C(C)=C/C=C/C1=CC2(C)CC1(C)C(/C=C(\C)CCC=C(C)C)CC2=O (configuration not stated)	-	-	-	0[13.5 µM]	-
CC1=C(n2nnc3ccccc32)C(c2ccccc2)C(C#N)=C(N)O1 (configuration not stated)	?	0	?	13µM	0
COc1ccc(C(C(=O)Nc2ccc(C(C)C)cc2)N(Cc2ccco2)C(=O)CC2NC(=O)NC2=O)cc1 (configuration not stated)	-	-	-	25µM	0
COC(=O)CCCC1=CC2=C(c3ccccc3)C(=O)C(C)(OC(=O)C3CCCC3)C(=O)C2=CO1 (configuration not stated)	0	-	-	0	0
Cc1ccccc1OCC(=O)Nc1ccc2c(c1)n(C)c(=O)n2C	-	-	-	0	0
CC1CC(C)CN(C(=O)CCCn2c(=S)[nH]c3ccccc3c2=O)C1 (configuration not stated)	25.1µM	0	0	?	0
Cc1ccc(C(C[N+](=O)[O-])Sc2ccc(N)cc2)cc1 (configuration not stated)	-	-	-	4µM	-
CCOC(=O)CSC1=C(C#N)C(c2ccc(OC)cc2)C2=C(CC(C)(C)CC2=O)N1 (configuration not stated)	?	?	0	?	10µM
Cc1ccc(Sc2c(C)nn(C(=O)COc3ccccc3)c2C)cc1	-	0	-	-	-
C/C(=C\c1ccccc1)CN1CCC(C(=O)N2CCCCC2)CC1	14µM	-	0	?	0
SMILES	HPGD inh	IMPase cell inh	PNC assembly inh	ALDH1A1 inh	IMPase Li inh
O=C1CSC(=Nc2ccccc2Cl)N1	16µM	0	0	?	0
CCOc1ccccc1Nc1nc(-c2sc(NC(=O)c3ccccc3)nc2C)cs1	0	0	0	?	0
COc1cccc(NC(=O)COC(=O)CCCc2c[nH]c3ccccc23)c1	0	0	0	0	0
Cc1cc(C)nc(SCc2ccc(F)cc2)n1	-	-	-	0	0
Cc1ccc(N(C(=O)c2cccc(C)c2)S(=O)(=O)c2ccc(Cl)cc2)cc1	-	0	-	-	-
Cc1c(C(=O)O)c(-c2ccccc2)nn1-c1ccccc1	0	0	?	0	0
CCOC(=O)C1=C(C)NC(=O)C(C(N)=O)C1c1ccccc1 (configuration not stated)	0	0	0	0	0
Cc1cccc(C(=O)NC(=S)NNC(=O)COc2ccc(Cl)cc2)c1	-	-	-	9.46µM	0
